Values without a mark were called inactive.

The subject of this assay is Madurella mycetomatis MM55. Put plainly: percent growth relative to solvent control; higher = less inhibition, active = 20 or less. The following applies: 100 µM; 7 days.
Regarding `O=C(NC1CCCCC1)N1CCN(Cc2ccc3c(c2)OCO3)CC1`, the percent growth is 74.6%.

For the molecule `CNC(=O)C1Cc2ccccc2N1C(=O)Cc1ccc(F)cc1` (stereo not given), the percent growth was 116%.

With `Clc1cccc(CO[C@H]2CCc3ccccc3[C@@H]2n2ccnn2)c1`, the percent growth is 64.8%.

`FC(F)(F)c1ccc(N(c2cccnc2)C2CCN(c3ccc(C(F)(F)F)cn3)CC2)cc1`: the percent growth is 59.5%.

Take `COc1ccc(N(CCc2cccc(C)n2)C(=O)C2CCCCC2)cc1`: the percent growth is 28%.

As for `COc1ccc(-c2cnc3ccc(NCc4ccc(S(N)(=O)=O)cc4)nn23)cn1`, the percent growth is 86.7%.

With `Clc1ccc(CN2CCN(C3=NCCN3)CC2)cc1Cl`, the percent growth was 122%.

`CC1=Nc2ccc(Cl)cc2C(c2ccccc2)N1CCNC(=O)CN(C)C` (stereo not given): the percent growth was 106%.

In the case of `OC[C@H]1O[C@@H](n2c3ccc(Cl)cc3c3c(-c4cc5ccccc5o4)ncnc32)C(O)[C@H]1O` (stereo not given in full), the percent growth is 121%.

`CCC(C)NC(=O)c1ccc(NC(=O)C2(c3ccccc3)CCCC2)cc1` (stereo not given): the percent growth was 96.7%.

With `Cc1ccc(S(=O)(=O)N2CCN(C(=O)c3cc(-c4ccccc4)[nH]n3)CC2)cc1`, the percent growth is 146%.

For `COc1cccc(OC)c1C(=O)Nc1ccc(Cl)c(-c2nc3ccccc3s2)c1`, the percent growth was 78.4%.

With `Cc1nc2ccccn2c1C(=O)NCc1ccc(Cl)cc1`, the percent growth is 33.1%.

On to `Cc1nn(C)cc1C(C)Nc1nncc(-c2ccc(C(F)(F)F)cc2)n1` (stereo not given), for which the percent growth is 61.9%.

Consider `O=C(C1CCN(c2nnnn2-c2ccccc2)CC1)N1CCc2ccccc2C1`, for which the percent growth is 56.4%.
